± gives the standard deviation of the averaged measurements. In all, about 33,000 sequences were measured (“E-score (dimensionless, -0.5 to 0.5)”: median about -0.049, highest 2% from about 0.37 on). The full list was thinned out, with the highest values kept by preference.
tested on: T1, PmTbr T-box DNA-binding domain (GST fusion); assay: PBM E-score of 8-mer (E-score (dimensionless, -0.5 to 0.5)); Tbr is Tbrain of the sea star Patiria miniata (Pm) or the sea urchin Strongylocentrotus purpuratus (Sp); higher = stronger binding preference; details: the construct has about 5 more residues each side
T1 sequence: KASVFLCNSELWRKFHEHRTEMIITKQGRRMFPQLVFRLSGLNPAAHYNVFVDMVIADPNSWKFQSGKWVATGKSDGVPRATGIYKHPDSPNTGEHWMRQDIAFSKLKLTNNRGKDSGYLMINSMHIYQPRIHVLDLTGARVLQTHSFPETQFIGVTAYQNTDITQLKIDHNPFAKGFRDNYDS
In short: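 Universal Agilent oligonucleotide arrays, made double-stranded by primer extension, were incubated with 200 nM GST-fused Tbr T-box DNA-binding domain in PBS (pH 7.5). The protein was expressed in BL21 E. coli at 20 °C and purified by glutathione affinity chromatography. After scanning and quantification, the Universal PBM Analysis Suite assigned an enrichment E-score to each ungapped 8-mer, averaged over duplicate arrays.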

Sequence	PBM E-score of 8-mer
ATGTCAGA	-0.162 ± 0.069
AGGGAACG	0.0301 ± 0.15
GACCTATC	-0.0538 ± 0.05
CGCGAAAC	0.355 ± 0.0087
GAAGGTAA	0.00393 ± 0.033
ACACGTGA	0.292 ± 0.017
GCATTGCA	-0.0859 ± 0.03
CGTTGGTA	-0.0221 ± 0.009
GCACCTAA	0.373 ± 0.016
AGACACCA	0.2603 ± 0.00061
ACTAGGTG	0.425 ± 0.012
CGCGTTGC	0.211 ± 0.017
GGGTATTA	-0.139 ± 0.091
GGAGAGGA	-0.1 ± 0.0036
AAATGGCC	-0.316 ± 0.0079
GCGTGTAA	0.0292 ± 0.033
ACACACAT	0.288 ± 0.013
GGTGCAAA	0.393 ± 0.0071
CTAGGTAA	-0.173 ± 0.055
ATCACCAT	0.155 ± 0.014
ATGATAAC	0.0197 ± 0.036
ACTGTGAC	0.239 ± 0.026

Sequence	PBM E-score of 8-mer
GTTTCGCA	0.3685 ± 0.0028
AACCTCGC	0.196 ± 0.035
GGGTGTCA	0.472 ± 0.0071
CACACACA	0.303 ± 0.0096
CGCGCTAA	0.369 ± 0.0084
GCGCGATA	0.337 ± 0.011
GTCCAATA	-0.21 ± 0.0092
GTTGCGAA	0.389 ± 0.015
CCCACCCA	0.0945 ± 0.0051
ACGTGTCT	0.198 ± 0.0036
CGCACACC	0.325 ± 0.022
AGAGCAAA	-0.099 ± 0.029
CAAATACA	-0.164 ± 0.0057
GCGTGCGA	0.285 ± 0.02
TGCCATAA	0.0817 ± 0.098
GCCACCCA	0.0536 ± 0.024
ATCTCACG	0.294 ± 0.016
AGTTCGCC	0.0555 ± 0.091
GGTCGATA	0.0375 ± 0.069
TGAGCAAA	0.0705 ± 0.069
ACGGTGCT	0.164 ± 0.072
ATCCAGCA	-0.175 ± 0.032

Sequence	PBM E-score of 8-mer
GATTGCCC	-0.0679 ± 0.024
GGTGCGGA	0.405 ± 0.015
GGTCACAC	0.4613 ± 0.0012
AGTGTGTG	0.338 ± 0.021
AGTGAGAT	0.287 ± 0.016
ATGGTGTA	0.104 ± 0.021
GATACAGA	-0.189 ± 0.0045
AGGGATAA	-0.203 ± 0.032
AGAGTGCA	0.0698 ± 0.0037
CAGGGTGC	0.271 ± 0.036
AAAATTCT	-0.1 ± 0.051
CGGCAAAC	-0.0247 ± 0.012
AGGTGATA	0.468 ± 0.0054
CTGTGTCA	0.216 ± 0.027
AGTGACAA	0.4196 ± 0.0018
CGTCGCAC	0.332 ± 0.021
ATGTGCTG	0.1768 ± 0.001
GGCATTAC	-0.165 ± 0.0079
GTAGGTAA	-0.141 ± 0.024
ATGACCAG	-0.119 ± 0.011
AGTTGACA	0.407 ± 0.008
TAAACCCA	-0.0858 ± 0.0046

Sequence	PBM E-score of 8-mer
GAGGGTGC	0.389 ± 0.018
CACCAATA	0.224 ± 0.056
AAGCGAAT	-0.167 ± 0.0081
AAGACATT	-0.203 ± 0.097
CAGGTGCG	0.4533 ± 0.0028
GTCCCCAA	-0.071 ± 0.1
AATACTCT	-0.111 ± 0.064
TAGGCCAA	-0.298 ± 0.065
AATTCACA	0.2798 ± 0.0014
CGCTCATA	-0.08565 ± 0.00083
ACTGCTGA	0.181 ± 0.035
CTGTCGAA	0.125 ± 0.0096
CATCGCAA	0.0368 ± 0.039
AGACCTCT	-0.301 ± 0.015
ACACCTTC	0.479 ± 0.00068
CCTCGCAG	0.0735 ± 0.061
GATGCGAA	0.186 ± 0.038
CGCAACAG	0.0766 ± 0.031
ATTGACAC	0.412 ± 0.0065
AAGAATCG	-0.0615 ± 0.066
AACCTGCC	-0.0169 ± 0.035
